From ChEMBL document CHEMBL4513154, “CO-ADD screening of Jain University (India) compounds”
Results with a measured potency or affinity are listed apart.

How the values were obtained:
[1] = test system: Staphylococcus aureus; conditions: Concentration 32 ug.mL-1; ASSAY_TEST Inhibition of Bacterial Growth; detection method Absorption (OD600); MEDIA CAMHB; plate type 384well; NBS; CORNING #3640; time 18 hr
[2] = test system: Escherichia coli; conditions: Concentration 32 ug.mL-1; ASSAY_TEST Inhibition of Bacterial Growth; detection method Absorption (OD600); MEDIA CAMHB; plate type 384well; NBS; CORNING #3640; time 18 hr

Question: Clc1ccc2c(c1)nc(-c1cscn1)n2Cc1ccc(Cl)nc1 was tested. Which Inhibition [1] did it give?
Answer: -10.99%

Question: And the Inhibition [2]?
Answer: -7.54%

Question: Which results are given for Clc1ccc(Cn2c(-c3cscn3)nc3c(Cl)cccc32)cn1?
Answer: Inhibition [1]: -6.34%; Inhibition [2]: -8.9%

Question: What does the source list for Clc1ccc(Cn2c(-c3cscn3)nc3ccccc32)cn1?
Answer: Inhibition [1]: 3.88%; Inhibition [2]: -1.48%
